The text below walks through data of PubChem BioAssay (EPA / NIEHS).

Assay [1] can be described thus: APR_HepG2_CellLoss_72hr: Apredica 72-hour HepG2 Assay for Cell Loss (AID 2282915). The settings on record: high-content imaging. In short, it runs like this:
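HepG2 cells exposed 72 h to compound at 0.39–200 uM (10 concentrations, duplicate) in 0.5% DMSO. Fixed with 3.7% formaldehyde and Hoechst 33342-stained. Imaged at 20x; nuclear count gives cell number, fitted bidirectionally versus DMSO.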

Assay [2] is described as follows: APR_HepG2_P-H2AX_72hr: Apredica 72-hour HepG2 Assay for H2AX Phosphorylation (AID 2282916).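 Also: phospho-histone H2A.x immunostain intensity per cell marking DNA damage.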 The settings on record: imaging, actives raise or lower the signal. In short, it runs like this:
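HepG2 cells treated 72 h at 0.39–200 uM, 0.5% DMSO final, duplicates. Formaldehyde-fixed, Triton-permeabilised, immunostained for phospho-H2A.x with Hoechst; fluorescence imaged at 20x, bidirectional fit versus DMSO.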

Assay [3] is described as follows: APR_HepG2_MitoMembPot_72hr: Apredica 72-hour HepG2 Assay for Mitochondrial Membrane Potential (AID 2282917). The settings on record: imaging, actives raise or lower the signal. The method in brief: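 HepG2 cells dosed 72 hr with compound at 0.39–200 uM in duplicate, 0.5% v/v DMSO final. Mitochondria stained with 250 nM MitoTracker Red CMXRos for 30 min before formaldehyde fixation, imaged by high-content fluorescence; bidirectional fit versus DMSO.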

Assay [4] can be described thus: APR_HepG2_MitoticArrest_72hr: Apredica 72-hour HepG2 Assay for Mitotic Arrest (AID 2282918). The settings on record: high-content imaging, actives raise or lower the signal. The method in brief: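 HepG2 cells treated 72 h at 0.39–200 uM, 0.5% DMSO final; formaldehyde-fixed, stained with Hoechst 33342 and phospho-histone H3 antibody, imaged by high-content fluorescence; bidirectional fit versus DMSO.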

Assay [5] can be described thus: APR_HepG2_MicrotubuleCSK_72hr: Apredica 72-hour HepG2 Assay for Microtubule CSK Stabilty (AID 2282919). The settings on record: HepG2 microtubule cytoskeleton, high-content imaging, actives raise or lower the signal. The method in brief: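 HepG2 cells were exposed 72 hr to compound at 0.39–200 uM in duplicate (0.5% DMSO final), then fixed and permeabilized. Alpha-tubulin immunofluorescence was imaged by high-content microscopy, with bidirectional fitting against DMSO and taxol as positive control.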

Assay [6] is described as follows: APR_HepG2_P-H2AX_24hr: Apredica 24-hour HepG2 Assay for H2AX Phosphorylation (AID 2282920). The settings on record: high-content imaging, actives raise or lower the signal. In short, it runs like this: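 HepG2 cells dosed 24 h at 0.39–200 uM (10 points, duplicate, 0.5% DMSO final). Formaldehyde-fixed and permeabilized, then immunostained for phospho-H2A.x with Hoechst. Fluorescence quantified by high-content imaging, fitted bidirectionally versus DMSO.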

Assay [7] in a line: APR_HepG2_StressKinase_72hr: Apredica 72-hour HepG2 Assay for Stress Kinase (AID 2282921). The settings on record: HepG2 stress kinase (phospho-c-Jun) imaging, actives raise or lower the signal. The method in brief: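 HepG2 cells treated 72 hr with 0.39–200 uM compound, 0.5% v/v DMSO, duplicate wells. After formaldehyde fixation and Triton permeabilization, stained with anti-phospho-c-Jun (1:500) and Cy3 secondary, imaged at 20x. Fitted in both directions against DMSO.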

The nature of assay [8]: APR_HepG2_StressKinase_24hr: Apredica 24-hour HepG2 Assay for Stress Kinase (AID 2282922). The settings on record: HepG2 stress kinase (phospho-c-Jun) imaging, actives raise or lower the signal. In short, it runs like this:
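HepG2 cells exposed 24 h to 0.39–200 uM compound in duplicate (0.5% v/v DMSO final). Cells fixed in 3.7% formaldehyde, permeabilized and immunostained for phospho-c-Jun; read by high-content fluorescence imaging, fitted bidirectionally against DMSO.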

Assay [9] can be described thus: APR_HepG2_p53Act_72hr: Apredica 72-hour HepG2 Assay for p53 Activation (AID 2282923).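 Also: average cellular p53 protein immunofluorescence intensity in HepG2 cells.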 The settings on record: high-content imaging, actives raise or lower the signal. In short, it runs like this: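 HepG2 cells exposed 72 h to 0.39–200 uM in 0.5% DMSO, duplicates. Fixed, permeabilized cells immunostained for p53 (Cy5) with Hoechst; imaged at 20x, fluorescence analyzed bidirectionally against DMSO.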

Assay [10] in a line: APR_HepG2_MitoMass_72hr: Apredica 72-hour HepG2 Assay for Mitochondrial Mass (AID 2282924).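 Also: MitoTracker Red CMXRos stain intensity per cell imaged as mitochondrial mass.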 The settings on record: high-content imaging, actives raise or lower the signal. The method in brief: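 HepG2 cells dosed 72 hr at 0.39–200 uM (0.5% DMSO), in duplicate. MitoTracker Red CMXRos 250 nM loaded 30 min before formaldehyde fixation; high-content fluorescence imaging, bidirectional fit versus DMSO.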

A short description of assay [11]: ATG_CRE_CIS: Attagene CIS-FACTORIAL HepG2 Assay for human cAMP Responsive Element (CRE) binding protein 3 (AID 2282926). The settings on record: HepG2 CRE cis-reporter, Attagene multiplexed mRNA; actives raise or lower the signal. The method in brief:
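HepG2 cells transiently transfected with cis-element-driven multiple reporter transcription units; CRE reporter mRNA measured 24 h after dosing by RT-PCR, 6-FAM labelling, HpaI digestion and capillary electrophoresis. Bidirectional fit versus DMSO baseline.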

For assay [12], the target named is CCAAT/enhancer-binding protein beta (Homo sapiens) (UniProt P17676). As to the kind of experiment: ATG_C_EBP_CIS: Attagene CIS-FACTORIAL HepG2 Assay for human CCAAT/Enhancer Binding Protein (C/EBP) beta (AID 2282927). The settings on record: HepG2 Attagene cis-factorial transcription factor reporter; actives raise or lower the signal. In short, it runs like this: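 Transiently transfected HepG2 (MRTU library, endogenous TF-driven promoters); 24 h dosing; total RNA → oligo(dT) RT → PCR → 6-FAM primer extension → HpaI digest → CE; fit bidirectionally vs DMSO.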

Assay [13] is described as follows: ATG_DR4_LXR_CIS: Attagene CIS-FACTORIAL HepG2 Assay for human Liver X Receptor (LXR), DR4 submotif (AID 2282929). The settings on record: HepG2 Attagene DR4 cis-reporter, mRNA transcription; actives raise or lower the signal. In short, it runs like this:
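HepG2 cells were transiently transfected with multiple cis-regulated reporter units and dosed for 24 hours. The DR4 reporter mRNA was quantified by RT-PCR, 6-FAM labelling and capillary electrophoresis. Bidirectional fits used DMSO as baseline.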

For assay [14], the target named is Aryl hydrocarbon receptor (Homo sapiens) (UniProt P35869). As to the kind of experiment: ATG_Ahr_CIS: Attagene CIS-FACTORIAL HepG2 Assay for human Aryl Hydrocarbon Receptor (Ahr) (AID 2282930). The settings on record: HepG2 AhR cis-factorial reporter transcription; actives raise or lower the signal. The method in brief:
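Read-out: reporter mRNA quantified by RT-PCR with fluorescent primer extension and capillary electrophoresis. Human HepG2 liver cells carried transfected cis-promoter reporter units and were exposed to chemical for 24 h; gain or loss fitted relative to DMSO.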

The nature of assay [15]: ATG_AP_1_CIS: Attagene CIS-FACTORIAL HepG2 Assay for human Activator Protein 1 (AP-1) (AID 2282931). The settings on record: HepG2 Attagene cis-factorial AP-1 reporter mRNA; actives raise or lower the signal. In short, it runs like this:
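HepG2 cells transiently transfected with cis-element-driven reporter transcription units, dosed for 24 hours. Reporter mRNA measured by RT-PCR, 6-FAM labelling, HpaI digestion and capillary electrophoresis. Bidirectional fitting against DMSO baseline.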

The nature of assay [16]: ATG_AP_2_CIS: Attagene CIS-FACTORIAL HepG2 Assay for human Activator Protein 2 (AP-2) (AID 2282932). The settings on record: HepG2 AP-2 cis-reporter, Attagene transcription factor profiling; actives raise or lower the signal. The method in brief: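 HepG2 cells transiently transfected with cis-element reporter units and exposed for 24 h. Reporter mRNA measured by RT-PCR, FAM labelling, HpaI digestion and capillary electrophoresis. Changes in either direction fitted relative to DMSO.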

Assay [17] in a line: ATG_BRE_CIS: Attagene CIS-FACTORIAL HepG2 Assay for human Bone Morphogenetic Protein (BMP) Response Element (BRE) (AID 2282933). The settings on record: HepG2 BMP response element reporter, Attagene transcription factor profiling; actives raise or lower the signal. The method in brief:
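Read-out: reporter mRNA induction quantified by RT-PCR and capillary electrophoresis after 24 h chemical exposure of transfected HepG2 cells. Endogenous factor activity on the BMP response element; gain or loss fitted against DMSO baseline.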

Assay [18] can be described thus: ATG_CMV_CIS: Attagene CIS-FACTORIAL HepG2 Assay for human CMV (Internal Marker) (AID 2282928).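 Also: endpoint acts as a background internal control marker rather than a target.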 The settings on record: HepG2 CMV promoter reporter, transcription factor profiling; actives raise or lower the signal. The method in brief: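 Cell system: HepG2, transiently transfected multiple reporter units under cis promoters. Exposure: 24 h. Detection: RT-PCR, FAM labeling, HpaI digestion, capillary electrophoresis. Analysis: bidirectional, DMSO baseline.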

For assay [19], the target named is Retinoic acid receptor alpha (Homo sapiens) (UniProt P10276). The experiment in a line: ATG_DR5_RAR_CIS: Attagene CIS-FACTORIAL HepG2 Assay for human Retinoic Acid Receptor Alpha (RARE), DR5 submotif (AID 2282934). The settings on record: HepG2 Attagene cis-factorial RARE DR5 reporter, mRNA; actives raise or lower the signal. In short, it runs like this: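 Read-out: DR5-driven reporter transcript measured by RT-PCR, 6-FAM primer extension, HpaI digest and capillary electrophoresis. Human HepG2 liver cells carry transiently transfected cis-element reporter constructs; dosing lasts 24 h. Gain or loss of signal fitted against DMSO baseline.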

Molecules are shown by their SMILES. The source made the active and inactive calls. The calls were made as follows: active = hit-call score of the fitted dose curve at least 0.9, where 1 is the maximum; inactive = score below 0.9.

What is called AC50 is the concentration at which the activity in the assay is half-maximal.

Chain of CCAAT/enhancer-binding protein beta (Homo sapiens) (P17676 whole entry, looked up): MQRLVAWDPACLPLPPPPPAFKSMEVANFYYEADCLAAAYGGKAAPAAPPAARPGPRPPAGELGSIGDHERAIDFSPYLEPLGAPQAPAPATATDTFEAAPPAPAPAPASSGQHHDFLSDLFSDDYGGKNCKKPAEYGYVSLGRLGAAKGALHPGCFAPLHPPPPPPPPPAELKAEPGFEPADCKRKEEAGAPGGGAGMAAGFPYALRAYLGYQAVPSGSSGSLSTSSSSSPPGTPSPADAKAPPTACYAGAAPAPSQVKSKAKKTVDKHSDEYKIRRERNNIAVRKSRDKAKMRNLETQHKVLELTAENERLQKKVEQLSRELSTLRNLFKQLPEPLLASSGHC
Chain of Aryl hydrocarbon receptor (Homo sapiens) (P35869 whole entry, looked up): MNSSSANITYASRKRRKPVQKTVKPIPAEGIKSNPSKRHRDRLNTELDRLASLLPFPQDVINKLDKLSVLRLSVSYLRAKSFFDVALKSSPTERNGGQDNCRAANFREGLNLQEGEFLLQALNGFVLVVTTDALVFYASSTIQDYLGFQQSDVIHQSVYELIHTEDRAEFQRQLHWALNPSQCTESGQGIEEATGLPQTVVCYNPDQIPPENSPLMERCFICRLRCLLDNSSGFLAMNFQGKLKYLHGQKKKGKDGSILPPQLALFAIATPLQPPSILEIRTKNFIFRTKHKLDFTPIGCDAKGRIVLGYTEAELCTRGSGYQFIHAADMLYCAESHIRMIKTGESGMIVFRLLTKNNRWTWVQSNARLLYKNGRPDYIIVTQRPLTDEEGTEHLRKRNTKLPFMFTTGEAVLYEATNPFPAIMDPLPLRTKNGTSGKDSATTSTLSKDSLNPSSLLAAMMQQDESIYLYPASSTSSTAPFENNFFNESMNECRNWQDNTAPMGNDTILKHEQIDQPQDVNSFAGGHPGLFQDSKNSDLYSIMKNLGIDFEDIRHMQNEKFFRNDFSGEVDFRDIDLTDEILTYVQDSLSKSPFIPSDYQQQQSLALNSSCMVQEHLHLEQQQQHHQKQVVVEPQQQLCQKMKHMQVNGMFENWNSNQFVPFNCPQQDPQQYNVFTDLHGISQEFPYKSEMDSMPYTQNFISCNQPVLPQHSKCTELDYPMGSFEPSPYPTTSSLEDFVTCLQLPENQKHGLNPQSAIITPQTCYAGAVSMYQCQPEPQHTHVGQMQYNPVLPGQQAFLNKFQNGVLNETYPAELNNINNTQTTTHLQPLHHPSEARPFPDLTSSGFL
Chain of Retinoic acid receptor alpha (Homo sapiens) (P10276 whole entry, looked up): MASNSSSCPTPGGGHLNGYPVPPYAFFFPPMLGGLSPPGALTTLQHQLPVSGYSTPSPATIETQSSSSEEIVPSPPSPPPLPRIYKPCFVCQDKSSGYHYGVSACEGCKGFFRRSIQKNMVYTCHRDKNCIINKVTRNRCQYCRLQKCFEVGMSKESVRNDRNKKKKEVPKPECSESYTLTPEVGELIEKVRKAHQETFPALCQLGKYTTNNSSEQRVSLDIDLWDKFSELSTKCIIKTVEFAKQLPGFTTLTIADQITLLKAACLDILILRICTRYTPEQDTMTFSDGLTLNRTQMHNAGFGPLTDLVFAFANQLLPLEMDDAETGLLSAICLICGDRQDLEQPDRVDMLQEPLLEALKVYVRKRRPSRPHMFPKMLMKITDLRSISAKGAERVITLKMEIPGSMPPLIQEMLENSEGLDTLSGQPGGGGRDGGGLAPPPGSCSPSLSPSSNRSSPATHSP

As for `CN1CCN(Cc2cc(-c3ccc4[nH]c(=O)oc4c3)co2)[C@@H](c2ccc(F)cc2)C1`, the AC50 is 51.9 µM (active) in assay [1]; 41.5 µM (active) in assay [2]; 66.8 µM (active) in assay [3]; 27 µM (active) in assay [4]; 73.2 µM (active) in assay [5]; 62 µM (active) in assay [6]. The AC50 in assay [7] is 41.2 µM (active); in assay [9], 54.8 µM (active); in assay [10] it was 64.6 µM (active); in assay [11], 33 µM (active); in assay [13], 56.5 µM (active); in assay [15] it was 53.9 µM (active). The result in [8], in assay [12], in assay [14], in [16] and in assay [17] was inactive.

On to `O=c1c(O)c(-c2ccc(O)c(O)c2)oc2cc(O)cc(O)c12`, for which the AC50 in assay [1] is 22.6 µM (active); in assay [2], 68.1 µM (active); in [6] it was 48.6 µM (active); in assay [10], 7.83 µM (active); in assay [18], 26.5 µM (active); in assay [14] it was 5.8 µM (active). Moreover, the AC50 in assay [15] was 100 µM (active). In addition, the call in [3], in assay [4], in [5], in assay [7], in assay [8] and in [9] was inactive. For the same compound, the compound was classed as inactive in assay [11], in assay [12], in assay [13], in [17] and in assay [19].

Turning to `COc1ccc(S(=O)(=O)N2C(=O)[C@@](c3ccccc3OC)(N3C[C@H](O)C[C@H]3C(=O)N(C)C)c3cc(Cl)ccc32)c(OC)c1`, the AC50 in assay [1] is 61 µM (active); in [2], 106 µM (active); in assay [4], 40.7 µM (active); in assay [6], 68.2 µM (active); in assay [7], 100 µM (active); in [9], 100 µM (active). Also, the AC50 is 65.7 µM (active) in [10]; 87.9 µM (active) in assay [11]; 26.1 µM (active) in [13]; 29.9 µM (active) in assay [14]; 27.6 µM (active) in assay [15]. In addition, the compound was classed as inactive in assay [3], in assay [5], in [8], in [12], in assay [18] and in assay [16]. Besides, the compound was classed as inactive in assay [19].

For the compound `CC(=O)OC/C=C(\C)CCC=C(C)C`, the compound was classed as inactive in assay [1], in assay [2], in assay [3], in assay [4], in assay [5] and in assay [6]. Also, the outcome in [7], in [8], in assay [9], in assay [10], in assay [11] and in [12] was inactive. The compound was classed as inactive in assay [13], in assay [14] and in [15].
